# Results taken from PubChem BioAssay (EPA / NIEHS).
# Calls of active or inactive are those of the source. How the source made its calls: active means hit-call score of the fitted dose curve at least 0.9, where 1 is the maximum; inactive means score below 0.9.
# Assay: APR_HepG2_MitoticArrest_1hr: Apredica 1-hour HepG2 Assay for Mitotic Arrest (AID 2282672)
# Conditions: high-content imaging, actives raise or lower the signal
# Method: APR_HepG2_1hr is a cell-based, multiplexed-readout assay that uses HepG2, a human liver cell line, with measurements taken at 1 hour after chemical dosing in a 384-well plate.APR_HepG2_MitoticArrest_1hr is one of 10 assay component(s) measured or calculated from the APR_HepG2_1hr assay. It is designed to make measurements of cell phenotype, a form of morphology reporter, as detected with fluorescence intensity signals by HCS Fluorescent Imaging technology.Data from the assay component APR_HepG2_MitoticArrest_1hr was analyzed into 1 assay endpoint. This assay endpoint, APR_HepG2_MitoticArrest_1hr, was analyzed with bidirectional fitting relative to DMSO as the negative control and baseline of activity. Using a type of morphology reporter, measures of protein for gain or loss-of-signal activity can be used to understand the signaling at the pathway-level as they relate to the gene . Furthermore, this assay endpoint can be referred to as a primary readout, because this assay has produced multiple assay endpoints where this one serves a signaling function. To generalize the intended target to other relatable targets, this assay endpoint is annotated to the cell cycle intended target family, where the subfamily is arrest.
# Cells were treated with dimethyl sulfoxide (DMSO) as a solvent control at a final concentration of 0.5% v/v or with compounds in DMSO with a resulting final DMSO concentration of 0.5% v/v. Compound treatment was done at concentrations of 0.39, 0.78, 1.56, 3.12, 6.24, 12.5, 25, 50, 100, and 200 uM in duplicate on each plate. Cells were treated with compounds for 1, 24, or 72 hr. Carbonyl […] m-chloro-phenylhydrazone (CCCP) and taxol were used as positive controls for mitochondrial function and cytoskeletal stability, respectively; DMSO served as the negative control for this experiment. Cells were fixed by the direct addition of 50 uL formaldehyde in Hank's Balanced Salt Solution (HBSS) to a final concentration of 3.7%. After incubation in the fixation medium for 30 min at room temperature (293-298 K), cells were rinsed twice with HBSS and treated with cell permeabilization buffer (16 uL of 0.5% Triton X-100) for 10 min at room temperature (293-298 K) before labeling. For mitochondrial membrane potential and mitochondrial measurements, pre-fixed cells were incubated with 50 uL of MitoTracker Red CMXRos (Invitrogen) at a concentration of 250 nM for 30 min before fixation. In the remaining cases, post-fixed cells were labeled by incubation with a multiplexed mixture of primary antibodies in HBSS for 60 min at room temperature (293-298 K) to detect immunoreactivity of c-Jun (1:500), phospho-histone H3 (1:100), phospho-histone H2A.x (1:200), p53 (1:400), alpha-tubulin (1:200) and Hoechst 33342 (2 ug/mL). Cells were labeled for multiplexed imaging on two separate plates: a) Hoechst 33342, MitoTracker Red, phospho-histone H3, and alpha-tubulin, and b) Hoechst 33342, phospho-histone H2A.x, and c-Jun. A final rinse with HBSS (50 uL) was performed before analysis. The primary and secondary antibodies for the proteins were phospho-histone H3 (rabbit anti-phospho-histone H3 and FITC-donkey anti-rabbit IgG), phospho-histone H2A.x (mouse anti-phospho-histone H2A.x and FITC-donkey anti-mouse IgG), c-Jun (rabbit anti-phospho-c-Jun and Cy3-donkey anti-rabbit IgG), p53 (sheep anti-p53 and Cy5-donkey anti-sheep IgG), alpha-tubulin (mouse anti-alpha-tubulin and Cy5-donkey anti-mouse IgG). These antibodies are available as the CellCiphr HepG2 assay kit (Millipore).Digital images of each well were captured using a Cellomics ArrayScan VTI (Thermo Scientific Cellomics) (0.8 NA objective, 0.63x optical coupler, and XF-93 filter set) at 20x magnification. The images were acquired using the autofocus feature of the ArrayScan instrument, which entails the following steps. First, the camera focuses on channel 1 (Hoechst 33342), where nuclei are identified. Second, a Z offset of 1 um is used for capturing mitochondria (MitoTracker Red). […]
row,Structure (SMILES),outcome
1,COP(=O)(OC)OC(Br)C(Cl)(Cl)Br (stereo not given),inactive
2,C#CC(C)(C)NC(=O)c1cc(Cl)cc(Cl)c1,inactive
3,CC(Oc1cccc(Cl)c1)C(=O)O (stereo not given),inactive
4,CCCCSP(=O)(SCCCC)SCCCC,inactive
5,CCc1cnc(C2=NC(C)(C(C)C)C(=O)N2)c(C(=O)O)c1 (stereo not given),inactive
6,CC(C)=CC1C(C(=O)OCN2C(=O)C3=C(CCCC3)C2=O)C1(C)C (stereo not given),inactive
7,CCOP(=S)(OCC)Oc1ccc([N+](=O)[O-])cc1,inactive
8,CCc1cccc(C)c1N(C(=O)CCl)C(C)COC (stereo not given),inactive
9,COc1cccc(C(=O)NN(C(=O)c2cc(C)cc(C)c2)C(C)(C)C)c1C,inactive
10,CC(C)N(C(=O)SCC(Cl)=C(Cl)Cl)C(C)C,inactive
11,CN1COCN(Cc2cnc(Cl)s2)C1=N[N+](=O)[O-],inactive
12,COP(=O)(OC)C(O)C(Cl)(Cl)Cl (stereo not given),inactive
13,CCC(CC)Nc1c([N+](=O)[O-])cc(C)c(C)c1[N+](=O)[O-],inactive
14,CCCSP(=O)(OCC)SCCC,inactive
15,CN(C)NC(=O)CCC(=O)O,inactive
16,Nc1nc(N)nc(NC2CC2)n1,inactive
17,Cc1nn(-c2cc(NS(C)(=O)=O)c(Cl)cc2Cl)c(=O)n1C(F)F,inactive
18,CC1=NNC(=O)N(/N=C/c2cccnc2)C1,inactive
19,FC(F)C(F)(F)OCC(Cn1cncn1)c1ccc(Cl)cc1Cl (stereo not given),inactive
20,CCOP(=O)(SC(C)CC)N1CCSC1=O (stereo not given),inactive

row,Structure (SMILES),outcome
1,COP(=O)(NC(C)=O)SC (stereo not given),inactive
2,CC1(C(=O)Nc2ccc(O)c(Cl)c2Cl)CCCCC1,inactive
3,CCOP(=O)(NC(C)C)Oc1ccc(SC)c(C)c1 (stereo not given),inactive
4,COc1ccc(C(=CC(=O)N2CCOCC2)c2ccc(Cl)cc2)cc1OC,inactive
5,CNC(=O)Oc1cccc2c1OC(C)(C)O2,inactive
6,Cc1ccn2nc(S(=O)(=O)Nc3c(F)cccc3F)nc2n1,inactive
7,CCOP(=S)(OCC)SCCSCC,inactive
8,C=C(C)[C@H]1Cc2c(ccc3c2O[C@@H]2COc4cc(OC)c(OC)cc4[C@@H]2C3=O)O1,inactive
9,C[N+]1(C)CCCCC1,inactive
10,COP(=O)(OC)SCn1c(=O)oc2cc(Cl)cnc21,inactive
11,CON=C(C(=O)OC)c1ccccc1CON=C(C)c1cccc(C(F)(F)F)c1,inactive
12,CCOP(=S)(Oc1cnc(C(C)(C)C)nc1)OC(C)C (stereo not given),inactive
13,C[Si](Cn1cncn1)(c1ccc(F)cc1)c1ccc(F)cc1,inactive
14,CC[C@H](C)[C@H]1O[C@]2(C=C[C@@H]1C)C[C@@H]1C[C@@H](C/C=C(\C)[C@@H](O[C@H]3C[C@H](OC)[C@@H](O[C@H]4C[C@H](OC)[C@@H](NC)[C@H](C)O4)[C@H](C)O3)[C@@H](C)/C=C/C=C3\CO[C@@H]4[C@H](O)C(C)=C[C@@H](C(=O)O1)[C@]34O)O2,inactive
15,CCNc1nc(Cl)nc(NC(C)(C)C#N)n1,inactive
16,CSC1=N[C@@](C)(c2ccccc2)C(=O)N1Nc1ccccc1,inactive
17,CCOP(=S)(OCC)OC(Cl)C(Cl)(Cl)Cl (stereo not given),inactive
18,CNC(=O)ON=C(C)SC,inactive
19,Cc1cc(C2CC2)nc(Nc2ccccc2)n1,inactive
20,CCCOc1nn(C(=O)NS(=O)(=O)c2ccccc2C(=O)OC)c(=O)n1C,inactive
